High-throughput results as filed in PubChem BioAssay.
CHX counter – Cycloheximide Counterscreen for Small Molecule Inhibitors of Shiga Toxin; cell reporter, cycloheximide protein synthesis inhibition counterscreen; max response, %; 300,000 tested, 12% active; AID 2314, 2010; in the data active = max response mostly above about 13%, no sharp cut-off; inactive = mostly below about 14%; note: read at 38.3 µM for the half of the compounds with a filed dose; 0% is about no effect
Pf growth 96h – Primary qHTS for delayed death inhibitors of the malarial parasite plastid, 96 hour incubation | P. falciparum luciferase reporter growth, 96 h | Potency, µM (titrated, usually from 28.7 µM), for inactives: top-dose activity change, negative = inhibition, actives largely listed as inhibitors | 320,000 tested, 6.9% active | AID 504834, 2011; note: potency is the fitted concentration of half-maximal effect; % is set by controls: 0 for no effect and ±100 for the full control effect
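Luminescence readout: decreased luciferase signal marks inhibited growth of reporter-expressing P. falciparum in infected red cells (2% hematocrit, 0.05% parasitemia final), exposed to compound two generations (96 h, 37 C, 5% CO2).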
SARS PLpro yeast – qHTS of Yeast-based Assay for SARS-CoV PLP; S. cerevisiae expressing SARS-CoV PLpro, growth rescue; Potency, µM (highest dose often 32.9 µM), for inactives: at the top dose activity, positive = growth rescue, actives largely listed as activators; 330,000 tested, 0.19% active; AID 485353, 2010; calls by dose curve; note: potency is the fitted concentration of half-maximal effect; 0% is about no effect; nearly all actives have a fitted effect of over 55% in size
Shiga inhibitor – A qHTS for Small Molecule Inhibitors of Shiga Toxin; AID 2315, 2010; Vero cells, Shiga toxin protein synthesis inhibition reporter; inhibition, % at 38.7 µM; 290,000 tested, 9.2% active; in the data active = inhibition mostly above about 28%, no sharp cut-off; inactive = mostly below about 43%; note: 0% is about no effect
Pf growth 48h – Primary qHTS for delayed death inhibitors of the malarial parasite plastid, 48 hour incubation; Potency, µM (titrated, usually from 28.7 µM), inactives show top-dose activity change, negative = inhibition, usual class: inhibitors; P. falciparum luciferase growth in erythrocytes, 48 h; 310,000 tested, 5.9% active; AID 504832, 2011; note: potency is the fitted concentration of half-maximal effect; % is set by controls: 0 for no effect and ±100 for the full control effect
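First compound was added to culture medium, then infected red cells at 0.1% parasitemia and 2% hematocrit (final). After incubation at 37 C under 5% CO2, luciferase detection reagent was dispensed and light output recorded.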
NS1 function inh – qHTS Assay for Inhibitors of Influenza NS1 Protein Function. 270,000 tested, 0.4% active. Potency, µM (titrated, usually from 46.1 µM), for inactives: top-dose activity, positive = more growth; calls by dose curve; note: potency is the fitted concentration of half-maximal effect; actives are rising curves; nearly all actives have a fitted effect of over 50% in size
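Recovery from NS1-induced slow growth read by OD600 in budding yeast switched to galactose assay medium (pH 6.0, -URA) at 1:100 dilution. Compound 23 nl per well; the matching strain lacking NS1 serves as control.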
* hit, by the source's call; u = inconclusive; x = no result shown; [ ] = remark or other dose. The list is not random: actives were taken first. Their share in the collection is about 21%. Unless noted, calls come from the whole dose curve; as a rule, active = well fitted inhibition curve with a large enough effect; inconclusive = small, poorly fitted or top-dose-only effect, or another doubt; inactive = no such curve, though single readings can be large or run the other way.

SMILES	CHX counter	Pf growth 96h	SARS PLpro yeast	Shiga inhibitor	Pf growth 48h	NS1 function inh
Cc1ccc(C(=O)Nc2nc3ccccc3s2)s1	51.6*	44.0%	3.2%	32.2	-100.9%	-17.9%
CN(C(=O)COC(=O)CCC1CCCCC1)c1c(N)n(Cc2ccccc2)c(=O)[nH]c1=O	x	19.8%	-6.9%	x	0.4%	x
O=C(N=Nc1c(O)[nH]c2ccccc12)c1ccc(CN2CCOCC2)cc1	6.3	45.7%	0.2%	9.3	-1.1%	x
CC(C(c1cccs1)c1c(N)n(C)c(=O)n(C)c1=O)[N+](=O)[O-] (stereo not given)	-1.7	u	-4.3%	-5.2	u	-5.5%
CCN(CC)C(=O)NC(c1ccc(C)c(F)c1)C(Cl)(Cl)Cl (stereo not given)	-1.6	u	-4.8%	-0.7	u	-9.9%
c1ccc(-c2noc(-c3ccc4ccccc4c3)n2)cc1	54.8*	-20.0%	6.8%	104.6*	318.7%	-8.4%
CCOc1ccc(-n2cnc3sc(C)c(C)c3c2=O)cc1	-2.2	-6.0%	-7.9%	-5.9	-3.6%	11.2%
Cc1ccc(NS(=O)(=O)c2ccc(OCC(=O)NCc3ccncc3)cc2)cc1	-1.1	-10.6%	17.2%	-5.6	-26.0%	-14.6%
O=c1[nH]c2cc([N+](=O)[O-])cc([N+](=O)[O-])c2[nH]c1=O	-9.5	x	x	-9.9	x	x
COc1cccc(COc2nc3c(c(=O)n(C)c(=O)n3C)n2C)c1	-2.8	4.15µM*	-0.5%	-7.0	23.3%	0.9%
CCOC(=O)[C@@H]1[C@H]2COc3ccc(Br)cc3[C@@H]2N2C(=O)N(c3ccc(F)cc3)C(=O)[C@@]12C	x	x	7.7%	x	x	x
C#CCOCCOCCOCCNc1nc(N2CCOCC2)nc(N2CCN(C(=O)[C@H](CCC(=O)O)n3cc(C(N)Cc4ccc(O)cc4)nn3)CC2)n1 (stereo not given in full)	-1.5	17.3%	-1.5%	-9.3	3.4%	2.1%
COC(=O)C1=C(c2ccc(F)cc2OCc2ccccc2)C[C@@H]2CC[C@H]1N2C(=O)N1CCC(O)CC1	x	u	-4.8%	x	11.7µM*	x
Cc1cc(=O)oc2c(C)c(OC(C)C(=O)Nc3ccc(N4CCC(C)CC4)cc3)ccc12 (stereo not given)	-2.0	3.29µM*	4.0%	-12.5	7.38µM*	4.1%
Nc1cccc(-c2ccc(CO)o2)c1	30.7*	-2.4%	0.3%	67.8*	69.6%	4.5%
Cc1nn(C)c(=O)n1-c1ccccc1	-3.3	-8.3%	-6.7%	-14.1	3.0%	x
CSc1nc(-c2ccc(N(C)C)cc2)c(C#N)c(=O)n1C	24.6*	1.0%	-1.4%	42.2*	45.0%	4.2%
O=C(Nc1cccc2cccnc12)c1ccccc1	24.8*	x	x	43.3*	x	x
CCOC(=O)C1=C(C)N=c2s/c(=C\c3ccc(OCC(=O)O)cc3)c(=O)n2C1c1ccccc1 (stereo not given)	-0.5	10.4µM*	4.7%	-0.8	7.38µM*	17.2%
O=C(NCc1ccco1)c1cccc(Nc2nc3ccc(Br)cc3[nH]2)c1	9.9	13.1µM*	-2.7%	-0.4	11.7µM*	15.7%
O=C(Cc1csc(NC(=O)Nc2cccc(Cl)c2)n1)NC1CCCC1	x	28.5%	4.5%	x	u	x
CC(C#N)Sc1ccc(S(=O)(=O)N(C)C2CCCCC2)cn1 (stereo not given)	x	-9.9%	-3.2%	x	1.1%	x
O=c1[nH]c(-c2ccccn2)cc2ccccc12	36.4*	13.8%	-48.1%	52.0*	93.4%	-17.0%
COc1ccccc1NC(=O)COc1cccc2c1CCNC2=O	x	-17.4%	4.0%	x	u	x
O=C(Nc1ccc(N2CCCC2)cc1)c1ccc(Br)cc1	11.6*	0.0%	5.3%	18.8	13.1µM*	21.7%
SMILES	CHX counter	Pf growth 96h	SARS PLpro yeast	Shiga inhibitor	Pf growth 48h	NS1 function inh
COc1ccc(NC(=O)c2cc3ccccc3oc2=O)c(OC)c1	50.7*	u	2.0%	133.1*	u	-4.5%
O=C(CCl)c1ccc(Oc2ccc(C(=O)CCl)cc2)cc1	x	-8.1%	x	x	u	x
CCCCCCn1c(=O)c(C(=O)Nc2cnccn2)c(O)c2ccccc21	0.1	u	-0.1%	-9.1	2.62µM*	-4.9%
O=C(c1cc(-c2ccc(Br)cc2)n[nH]1)N1CCN(C(=O)c2ccccc2Br)CC1	12.0	-15.4%	4.0%	-9.1	9.28µM*	10.9%
COc1ccc(C2=Nc3ccccc3OC2)cc1	46.1*	54.7%	-16.0%	98.9*	x	-35.6%
Cc1csc(SCC(=O)NC(=O)NCCC(C)C)n1	-2.8	-15.3%	-0.8%	-14.5	0.7%	0.2%
COc1ccc(Cl)cc1-c1nc(SCC(=O)NC2CCCC2)n[nH]1	x	x	-19.7%	x	x	x
COC(=O)C1=C(c2c(C)noc2C)C[C@@H]2CC[C@H]1N2C(=O)NCc1ccc(C(F)(F)F)cc1	x	-25.8%	-6.1%	x	u	x
CCOc1ccc(C(=O)Nc2cccc3cccnc23)cc1	6.1	0.0%	-2.4%	9.6	3.6%	-18.0%
CC1=C(C(=O)OC(C)C)C(c2ccc(Cl)cc2)n2c(s/c(=C\c3ccc(OCC(=O)O)cc3)c2=O)=N1 (stereo not given)	-1.6	7.38µM*	1.5%	-4.0	11.7µM*	u
c1ccc(-c2noc(-c3ccc4c(c3)OCO4)n2)cc1	63.5*	33.8%	0.0%	108.8*	130.2%	1.5%
Cc1ccc(C(C)C)c(OCC(=O)N2CCN(Cc3nc4cc([N+](=O)[O-])ccc4n3C)CC2)c1	-2.3	11.7µM*	-62.8%	-0.7	-7.3%	-43.7%
O=[N+]([O-])c1cccc2c([As](=O)(O)O)cccc12	-1.4	0.465µM*	-0.3%	-6.2	0.738µM*	-6.1%
COc1ccc(-c2cc(=O)[nH][nH]2)cc1	0.8	8.6%	11.3%	-4.7	x	u
COc1ccc(C(=O)N[C@H](C(=O)Nc2nc3c(s2)CCCC3)C(C)C)cc1	58.8*	-43.5%	18.8%	78.7*	44.9%	-5.6%
COc1ccc(-c2[nH]c(-c3ccccc3)nc2SCC(=O)NC2CCCC2)cc1	-2.7	11.7µM*	12.2%	-15.5	-28.9%	-75.5%
O=C(Cc1ccc(Cl)cc1)OCc1nnc(-c2ccccc2)o1	-1.4	13.1%	-2.6%	-9.1	14.1%	-9.0%
COc1cc(NC(=O)CSCc2ccc(Cl)cc2)c(C(=O)O)cc1OC	-1.0	-29.7%	-0.9%	-8.0	2.0%	17.6%
CCOc1cc(/C=N/Nc2ncnc(Cl)c2N)ccc1O	35.2*	46.2%	-13.6%	56.6*	36.4%	-4.5%
CCOc1ccc(CCNC(=O)c2ccc(OCc3c(C)noc3C)cc2)cc1OCC	x	7.38µM*	-0.7%	x	u	x
CCOc1cccc(Nc2cc3n(c(=O)n2)CCc2cc(OC)c(OC)cc2-3)c1	6.7	3.7µM*	7.4%	-4.2	u	6.8%
